High-throughput results (PubChem BioAssay)
In the library only some 10% were active in any assay of this set; here they are far more common.
NIH3T3 tox: cytotoxic compounds in NIH 3T3 cells. NIH 3T3 viability, CellTiter-Glo ATP luminescence, 48-72 h. Potency, µM (top dose mostly 96.7 µM), without a hit: top-dose activity change, negative = cytotoxicity, hits mostly inhibitors. actives 4.3% (n = 94,000). AID 1345082; note: nearly all actives have a fitted effect of over 55% in size
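NIH 3T3 cells at 400 cells/well received 23 nL of compound by pintool and were incubated 48 or 72 h at 37 °C. Viability was read as ATP-coupled CellTiter-Glo luminescence.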
GPT2 inhibitor: blocks human glutamate pyruvate transaminase 2; Potency, µM (doses to about 57.7 µM), inactives show top-dose activity change, negative = inhibition, most hits filed as inhibitors; Q8TD30; actives 0.25% (n = 100,000); Recombinant GPT2, coupled pyruvate oxidase/HRP Amplex Red fluorescence; note: nearly all actives have a fitted effect of over 60% in size
Target sequence (Q8TD30 whole entry, looked up): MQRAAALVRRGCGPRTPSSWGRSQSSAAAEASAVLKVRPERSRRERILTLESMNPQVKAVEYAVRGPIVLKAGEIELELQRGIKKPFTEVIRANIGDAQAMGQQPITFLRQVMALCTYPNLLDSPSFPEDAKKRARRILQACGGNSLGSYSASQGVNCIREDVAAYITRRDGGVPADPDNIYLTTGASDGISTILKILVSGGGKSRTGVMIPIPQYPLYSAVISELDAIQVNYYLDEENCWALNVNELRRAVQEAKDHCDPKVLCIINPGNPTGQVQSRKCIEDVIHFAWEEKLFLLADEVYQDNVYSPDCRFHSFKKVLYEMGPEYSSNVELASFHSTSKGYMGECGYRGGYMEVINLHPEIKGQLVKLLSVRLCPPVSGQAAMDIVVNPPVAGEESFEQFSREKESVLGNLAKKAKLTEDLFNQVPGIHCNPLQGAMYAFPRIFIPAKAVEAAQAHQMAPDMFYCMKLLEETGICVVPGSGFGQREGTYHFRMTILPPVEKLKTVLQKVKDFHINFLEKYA
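Recombinant GPT2 (10ng/uL) with 250uM a-KG and 2mM L-alanine, 30 min at room temperature, in HEPES pH 7.5 buffer. Pyruvate detected by pyruvate oxidase/HRP/Amplex Red fluorescence after 30 min in the dark; AOA (50uM) as positive control.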
NPR1 antag: blocks ANP-stimulated signaling of human Npr1 receptor | P16066 | HEK293 hNpr1 GloSensor cGMP, ANP-stimulated luminescence | Potency, µM (top dose mostly 46.3 µM), for inactives: top-dose activity change, negative = inhibition, hits mostly inhibitors | actives 1.6% (n = 76,000); calls by dose curve; note: nearly all actives have a fitted effect of over 60% in size
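HEK293 cells stably expressing human Npr1 and cGMP GloSensor pGS-40F, loaded 2 h with 2% GloSensor reagent, given compound 30 min at room temperature. Luminescence read before and 20 min after 0.1 nM hNppA.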
HEK cytotox: kills HEK 293 cells | Potency, µM (doses to about 115 µM), inactives show at the highest dose activity change, negative = cytotoxicity, actives largely listed as inhibitors | AID 1345083 | HEK 293 viability, ATP luminescence (CellTiter-Glo), 48-72 h | actives 6.6% (n = 94,000); note: nearly all actives have a fitted effect of over 60% in size
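ATP-coupled CellTiter-Glo luminescence served as viability read-out, recorded 10 min after reagent addition at room temperature. HEK 293 cells, 250 cells/well, had been incubated with pintool-transferred compound for 48 or 72 hr at 37 degree Celsius.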
FLuc inh: Photinus pyralis luciferase inhibition. P08659. purified P. pyralis luciferase, luminescence, biochemical. Potency, µM (highest dose often 115 µM), usual class: inhibitors. actives 2.5% (n = 76,000); note: nearly all actives have a fitted effect of over 65% in size
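Luminescence read by CCD imaging after purified firefly luciferase (10nM final) was added to substrate buffer holding 10uM D-luciferin and 10uM ATP, pH 7.5, pre-dosed with compound.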
Active calls of the source: *; i = inactive; ? = inconclusive; . = no result given; [ ] = dose if it differs, or a comment. Unless noted, calls come from the whole dose curve; as a rule, active = well fitted curve in the direction sought with a large enough effect; inconclusive = small, poorly fitted or top-dose-only effect, or another doubt; inactive = no such curve, though single readings can be large; an effect the other way counts as inactive or inconclusive. % is set by controls: 0 for no effect and ±100 for the full control effect; potency is the fitted concentration of half-maximal effect.

SMILES	NIH3T3 tox	GPT2 inhibitor	NPR1 antag	HEK cytotox	FLuc inh
Cn1ncc(N2CCC(NC(=O)c3ccc4c(c3)OCO4)CC2)cc1=O	-1%	i	-4%	-11%	i
Cn1cc(CN2C[C@@H]3OCC(=O)N[C@@H]3C2)c2ccccc21	112µM*	-25%[88.5 µM]	-1%[70.6 µM]	?	i
COc1ccc(C(=O)N[C@H]2CC[C@]3(C)CCC([C@H](C)C(=O)NCc4ccccc4)[C@H](O)[C@H]3[C@@H]2C)cc1 (stereo partly specified)	?	-3%	5%	?	i
O=C(Nc1ccc(F)c(Cl)c1)c1cnc(-c2ccccc2)nc1-c1ccncc1	25µM*	i	?	35µM*	i
O=C1c2cccnc2OC(COc2ccccc2)CN1c1ccccc1 (stereo unspecified)	-27%[46.1 µM]	?	.	?	.
COc1cccc(CNC(=O)[C@@H]2C[C@@H](O)CN2C2CCN(C(=O)Cc3c(C)noc3C)CC2)c1	-3%	-5%	.	i	.
CCc1nc2c(c(-c3ccc(O)cc3)n1)CCN(C(=O)NC1CCCC1)CC2	-28%	i	.	?	.
Cc1nn2c(c1-c1ccccc1Oc1ccccc1)N(C(=O)C1CCC1)CCC2	?	-11%[88.5 µM]	-5%[70.6 µM]	89µM*	i
Cc1ccc(C)c(Cn2c(-c3ccc(Cl)cc3)nc(C)c(CCO)c2=O)c1	?	i	4%	?	i
COc1ccc(CNCc2ccc(C)s2)cc1OCC(O)CN1CCCCC1 (stereo unspecified)	?	-19%	-4%	79µM*	i
Cn1nccc1-c1cc2c(ccn2C)c(C(=O)NCc2cccnc2)n1	28µM*	?	3%[70.6 µM]	-27%[172 µM]	i
Cc1cccc(-c2ccc(CN)cc2)c1	32µM*	-5%[88.5 µM]	.	63µM*	.
COc1ccc(-c2cc(-c3ccc(F)cc3)cn3cncc23)cc1	?	-3%[88.5 µM]	0%[70.6 µM]	100µM*	?
CC(=O)Nc1ccc(CN(C)C(C)c2cccs2)cc1 (stereo unspecified)	-15%[138 µM]	-1%[88.5 µM]	16%[70.6 µM]	-3%[172 µM]	i
CCCCS(=O)(=O)N1CCC(n2cc(CN3CCCC3)nn2)CC1	-8%	i[11.5 µM]	5%	-24%	i
O=C(NC1CCN(c2cc(-c3ccccc3)[nH]n2)C1)c1ccc(Br)cc1 (stereo unspecified)	-11%	i	3%	-26%	i
O=C(CCC1CCCC1)N1CCC(N2C(=O)[C@H]3CN(Cc4ccccc4)C[C@H]3C2=O)CC1	?	5%	.	?	.
Cc1cc2c(-c3ccccc3O)nc(-c3c(C)noc3C)cc2[nH]1	?	-6%[88.5 µM]	7%[70.6 µM]	?	i
COCCOc1ccc(-c2noc([C@@H]3CCCN3C3CCCCC3)n2)cn1	-9%[174 µM]	-1%[88.5 µM]	1%[70.6 µM]	100µM*	i
Fc1ccccc1CN1CCNc2cnc(Nc3ccccc3)cc2C1	?	-84%[88.5 µM]	?	100µM*	i
FC(F)(F)c1cccc(-c2ncc[nH]2)c1	?	-17%[88.5 µM]	.	?	.
Cn1cnnc1CC1CCN(C(=O)CCc2nc3ccccc3[nH]c2=O)CC1	-8%	-22%[11.5 µM]	0%	-8%	i
Cn1cccc1CN1CCC2(Cc3ccccc3NC2=O)C1 (stereo unspecified)	-19%[138 µM]	4%[88.5 µM]	2%[70.6 µM]	?	i
C[C@]12CC[C@@H]3c4ccc(O)c(O)c4CC[C@H]3[C@@H]1CCC2=O	.	i	.	.	.
CN1CCN(Cc2ccc(CC3CCN(C(=O)c4ccc5cc[nH]c5c4)CC3)cc2)CC1	32µM*	i	.	?	.
SMILES	NIH3T3 tox	GPT2 inhibitor	NPR1 antag	HEK cytotox	FLuc inh
COc1cccc(-c2cc(C(=O)N3CCCCC3)c3cnn(C)c3n2)c1	-18%	.	.	-11%	.
O=C1NC2(CCCN(Cc3cncs3)C2)COc2ccccc21 (stereo unspecified)	22µM*	-8%	-6%	28µM*	i
O=C(NCc1ccc(Cl)cc1)c1ccc2nnc(-c3cc(C(F)(F)F)cc(C(F)(F)F)c3)n2c1	?	i	.	14µM*	.
Cc1cccc(C2CCCN(C(=O)c3cn(CCc4ccccc4)nn3)C2)c1 (stereo unspecified)	?	-13%	-4%	40µM*	i
O=C(c1ccccc1OCC1CCCN(CC2=Cc3ccccc3OC2)C1)N1CCCCC1 (stereo unspecified)	?	2%	-17%	?	i
O=C(NC1CCCN(c2cc(-c3ccccc3)[nH]n2)C1)c1ccc(C(F)(F)F)cc1 (stereo unspecified)	?	-13%	-7%	?	i
O=C(NCc1ccc2c(c1)OCO2)c1cnc2c(c1)N(C(=O)CCc1ccccc1)CCC2	?	i	4%	?	i
Cc1ccc(C2Cn3nnc(C(=O)N4CCC(C(=O)NCc5cccc(F)c5)CC4)c3CO2)cc1 (stereo unspecified)	-16%	-3%	-2%	-2%	35µM*
COc1ccc(C(=O)N[C@@H]2CN(C(=O)Nc3ccc(F)cc3)CCC[C@H]2O)cc1	100µM*	-3%[88.5 µM]	-15%[70.6 µM]	?	?
O=C1CC2(CCN(Cc3ccc(F)cc3)CC2)Oc2ccccc2N1c1ccccc1	?	0%	0%	50µM*	i
O=C(Nc1ccc([C@@H](O)[C@H]2COCC(=O)N2Cc2ccccn2)cc1)C1CC1	-5%[138 µM]	-7%[88.5 µM]	-3%[70.6 µM]	-2%[172 µM]	i
O=C(Cc1c[nH]c2ncc(-c3ccccc3)cc12)NCc1ccncc1	28µM*	1%[88.5 µM]	2%[70.6 µM]	?	i
COCCNC(=O)c1coc(COc2ccc3c(c2)C(c2ccc(F)cc2)N(C(=O)C(C)C)CC3)n1 (stereo unspecified)	-28%	i	-1%	8.9µM*	i
O=C(Nc1ccc(OC(F)(F)F)cc1)c1cc(-c2ccc[nH]2)n[nH]1	25µM*	0%	1%	13µM*	?
COc1ccc(Cl)cc1NC(=O)c1cc(-c2ccc[nH]2)n[nH]1	?	i	-8%	?	?
O=C(c1ccc(C(F)(F)F)cc1)N1CCC2(CC1)CCN(Cc1cccs1)c1ccccc1O2	13µM*	i	-11%	25µM*	i
COc1ncccc1-c1nccc2c(=O)cc(N3CCOCC3)oc12	50µM*	i	-4%[70.6 µM]	?	i
